# Abeta rescue – qHTS for compounds that reverse cellular toxicity of Amyloid beta (A-beta) peptide in yeast: Primary Screen | yeast expressing A-beta42, growth rescue, OD600, 48 h; response scale: 0% DMSO, 100% iron-clioquinol control | Potency, µM (series often up to 46.1 µM), actives largely listed as activators | 410,000 compounds, 0.063% hits; note: nearly all actives have a fitted effect of over 55% in size
#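 Growth rescue measured by 600 nm absorbance after 48 h yeast culture at 30 C with compound. Values normalized between DMSO and an equimolar ferric chloride plus clioquinol control.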
# aSyn yeast inh – qHTS of alpha-syn Inhibitors; Yeast expressing alpha-synuclein, growth rescue, BacTiter-Glo, 24 h; Potency, µM (top dose mostly 46.1 µM), for inactives: at the top dose growth rescue (activation), actives largely listed as activators; 370,000 compounds, 0.14% hits; note: % of control where 0% means no effect; nearly all actives have a fitted effect of over 65% in size
#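 Screening used galactose-induced yeast with toxic alpha-synuclein levels, exposed to compound for 24 hr at 30 deg C. Cell growth, read with BacTiter-Glo luminescence, gave the measured signal.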
# Mito fusion act – qHTS Assay for Small Molecule Inhibitors of Mitochondrial Division or Activators of Mitochondrial Fusion; Potency, µM (top dose mostly 46.1 µM), for inactives: top-dose growth rescue (activation), hits mostly activators; S. cerevisiae fusion-defective mutant growth rescue, CellTiterGlo 48 h; AID 485298, 2010; 320,000 compounds, 0.23% hits; note: % of control where 0% means no effect; nearly all actives have a fitted effect of over 45% in size
#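 Growth-rescue viability read-out: after 48 h at the non-permissive 37C in glycerol/ethanol YPEG, yeast mitochondrial fusion mutants are measured by CellTiterGlo luminescence; compounds (23 nl pinned per well) restoring growth score as division inhibitors or fusion activators.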
# TDP43 rescue – qHTS of TDP-43 Inhibitors. Potency, µM (highest dose often 46.1 µM), without a hit: top-dose growth rescue (activation), hits mostly activators. 410,000 compounds, 1.8% hits. TDP-43 expressing yeast growth rescue, BacTiter-Glo, 24 h; note: % of control where 0% means no effect; nearly all actives have a fitted effect of over 50% in size
#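 Yeast expressing TDP-43 (pregrown in raffinose, seeded at OD600=0.02 in galactose medium) exposed to compounds 24 hr at 30 deg C. Growth read by BacTiter-Glo luminescence; rescue of toxicity appears as increased signal.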
# FUS yeast rescue – qHTS for Suppressors of FUS Proteinopathy: Primary screen using FUS-linked yeast assay; S. cerevisiae FUS-expressing, growth rescue, OD600, 24 h; Potency, µM (titrated, usually from 76.6 µM), hits mostly activators; 390,000 compounds, 0.24% hits; AID 1347120, 2019;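 note: plate controls were DMSO vehicle for no effect and reference control for full effect; nearly all actives have a fitted effect of over 55% in size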
#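 Cultures pregrown in 2.5% raffinose medium are shifted to minimal medium containing 2% galactose to express toxic FUS. Compounds are tested at several concentrations. After 24hr at 30C, growth is quantified at 600 nm absorbance.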
# An asterisk follows results filed as active; i = inactive; ? = inconclusive; · = no result shown; ! = not confirmed by another sample. An excerpt weighted towards active compounds, which were near 2.2% of everything screened. Calls come from the whole dose curve; as a rule, active = well fitted curve in the direction sought with a large enough effect; inconclusive = small, poorly fitted or top-dose-only effect, or another doubt; inactive = no such curve, though single readings can be large; an effect the other way counts as inactive or inconclusive. Potency is the fitted concentration of half-maximal effect.
SMILES,Abeta rescue,aSyn yeast inh,Mito fusion act,TDP43 rescue,FUS yeast rescue
CCOC(=O)C(NC(=O)C(Cc1ccc(N(CCCl)CCCl)cc1)NC(C)=O)C(C)C (centres undefined),i,4.3%,3.98µM*,12.0%,i
Cc1ccc(/C=C2\C(=O)NC(=S)N(c3ccc(F)cc3)C2=O)o1,i,-0.4%,-2.0%,11.2µM*,i
Cc1ccc(S(=O)(=O)Nc2ccc3ncccc3c2[N+](=O)[O-])cc1,i,-33.1%,·,3.55µM*,·
Clc1ccccc1CN1CCN(c2ccccc2)CC1,i,0.6%,3.4%,-20.6%,i
CCCCC[C@@H]1CCCCC[C@@H](O)C[C@@H](O)[C@H](O)/C=C/C(=O)O1,i,8.6%,·,0.0%,i
C#CC1(O)C=CC2C3CCC4=CC(=O)CCC4C3CCC21CC (centres undefined),i,16.2%,-47.7%,14.1µM*,i
Nc1c(C(=O)OC2CCCCC2)c2nc3ccccc3nc2n1CC1CCCO1 (centres undefined),i,2.5%,16.9%,28.2µM*,i
Nc1ccc2c(c1)Cc1ccccc1-2,i,10.0%,9.0%,-1.2%,i
COc1ccc2c(c1)CCC1C2CC[C@@]2(C)C1CC[C@@H]2NCCCCCCN1C(=O)C=CC1=O (some centres undefined),·,-34.9%,21.0%,·,·
Nc1ccc2c(c1)Cc1cc([N+](=O)[O-])ccc1-2,i,?,23.3%,8.91µM*,i
C[C@H](CCC(=O)O)[C@H]1CC[C@H]2[C@@H]3CC[C@@H]4C[C@H](O)CC[C@]4(C)[C@H]3CC[C@]12C,i,5.01µM*,-8.9%,1.1%,i
CCOC(=O)c1c(NC(NC(=O)CF)C(Cl)(Cl)Cl)sc2c1CCCC2 (centres undefined),i,10.4%,12.8%,22.4µM*,i
COc1ccccc1NC(=O)Oc1cccc(OC(=O)c2ccccc2)c1,i,0.8%,-10.0%,?,i
C[C@]12CCC3C(CC[C@H]4C[C@H](O)CC[C@]34C)C1CC[C@@H]2C(=O)CO (some centres undefined),·,19.2%,18.4µM*,·,·
Cc1cc(C(C#N)c2ccc(Cl)cc2)c(Cl)cc1NC(=O)c1cc(I)cc(I)c1O (centres undefined),i,-0.7%,-31.4%,-2.9%,i
O=C(C[C@H]1C=C[C@H](NC(=O)Nc2ccccc2F)[C@@H](CO)O1)NCc1ccc(-c2ccccc2)cc1,i,?,·,16.7%,i
CCOc1ccc2nc(N3CCC(C(=O)N4CCC5(CC4)OCCO5)CC3)sc2c1,i,2.0%,-5.8%,21.1%,?
COC(=O)C1=C(c2ccccc2OCc2ccccc2)C[C@@H]2CC[C@H]1N2C(=O)NCc1ccc(N(C)C)cc1,i,18.0%,?,19.4%,i
C/C1=C\[C@@H](C)C/C=C/[C@H]2[C@@H]3O[C@]3(C)[C@@H](C)[C@H]3[C@H](Cc4c[nH]c5ccccc45)NC(=O)[C@]32C(=O)/C=C/C(=O)[C@@H]1O,i,22.1%,-18.8%,11.2µM*,?
CC(C)[C@@]1(NC(=O)[C@@H]2C[C@@H]3c4cccc5[nH]cc(c45)C[C@H]3N(C)C2)O[C@@]2(O)[C@@H]3CCCN3C(=O)[C@H](Cc3ccccc3)N2C1=O,i,0.7%,23.1µM*!,0.0%,?
O=C(NCc1ccc2c(c1)CCN2C(=O)c1ccccc1)Nc1cccc(C(F)(F)F)c1,i,·,·,-32.2%,i
COC(=O)C1=C(c2ccc(F)cc2OCc2ccccc2)C[C@@H]2CC[C@H]1N2C(=O)NCc1ccc(Br)cc1,i,11.7%,?,3.55µM*,?
Cc1cccc(N2CCN(C(=O)CCNS(=O)(=O)c3ccc4c(c3)oc(=O)n4C)CC2)c1C,i,1.0%,20µM*,11.1%,i
C=CCN(C1=NCCN1)c1c(Cl)cccc1Cl,·,1.5%,4.2%,·,·
CCC(=O)Nc1ccc(C(=O)OCc2ccccc2Cl)cc1,i,-25.1%,15.2%,?,·
SMILES,Abeta rescue,aSyn yeast inh,Mito fusion act,TDP43 rescue,FUS yeast rescue
CCC1=Nc2cc(C(=O)N3CCC4(CC3)OCCO4)ccc2Sc2ccc(Br)cc21,i,3.6%,17.8µM*,13.2%,i
O=[N+]([O-])c1cccc(NP(=O)(Oc2ccccc2)Oc2ccccc2)c1,i,?,-9.3%,22.4µM*,i
O=C1NC(=O)C(=Cc2ccccc2OCCOc2ccc([N+](=O)[O-])cc2)C(=O)N1,i,-17.7%,0.4%,-73.3%,i
C[C@@H]1CC[C@H]2[C@@H](C)C(=O)O[C@@H]3O[C@@]4(C)CC[C@@H]1[C@]32OO4,i,0.0%,-4.6%,4.47µM*,i
COC(=O)C1=C(c2ccc(OC(F)(F)F)cc2)C[C@@H]2CC[C@H]1N2C(=O)NC1CCCCC1,i,-10.4%,?,17.8µM*,i
CCC(C)NC(=O)CCC(=O)OC1O[C@H]2OC3(C)CC[C@H]4[C@H](C)CCC(C1C)C24OO3 (some centres undefined),i,-9.4%,21.5%,35.5µM*,i
CC(=O)C1CCC2C3C(N4CC4)CC4=CC(=O)CCC4(C)C3CCC12C (centres undefined),i,0.1%,·,11.7%,·
O=C1NCCOC(=O)[C@H](Cc2ccc(F)cc2)CC/C=C/C[C@@H]1CC(=O)N(CCO)Cc1ccccc1,i,4.3%,·,13.2%,?
COC(=O)C1=C(c2ccccc2OCc2ccccc2)C[C@@H]2CC[C@H]1N2C(=O)NCc1ccc([N+](=O)[O-])cc1,i,14.0%,?,23.1%,28.2µM*
CCn1nc(/C=C/c2ccccc2)nc2c(=O)n(C)c(=O)nc1-2,i,-92.4%,-1.5%,3.16µM*,i
CC(=O)[C@H]1CCC2C3CC[C@H]4C[C@H](O)CC[C@]4(C)C3CC[C@@]21C (some centres undefined),·,-0.9%,5.17µM*,·,·
COC(=O)C1=C(c2ccc3ccccc3c2)C[C@@H]2CC[C@H]1N2C(=O)NC1Cc2ccccc2C1,i,-0.1%,?,?,?
O=C(CI)c1ccc(Cl)cc1,·,15.0%,·,·,·
CCC(=NCCCn1ccnc1)c1c(O)n(Cc2ccccc2)c(=O)[nH]c1=O,i,-2.1%,2.0%,31.6µM*,i
O=C(NC1CCCCCC1)c1ccc[nH]c1=S,i,-46.2%,6.8%,?,i
COc1ccccc1N1CCN(C(=O)c2cc3c(-c4ccccc4F)nn(C)c3s2)CC1,i,·,·,15.8µM*,17.8µM*
O=c1c(-c2ccccc2)c(O)c2ccccc2n1-c1ccccc1,i,-14.4%,?,12.6µM*,i
CC(C)(C)n1nnnc1C(c1cc2ccccc2o1)N1CCC2(CC1)C(=O)NCN2c1ccccc1 (centres undefined),i,1.4%,·,22.3%,?
COc1cc(C=C2C(=O)NC(=O)NC2=O)ccc1OCc1ccc([N+](=O)[O-])cc1,i,-5.8%,-0.3%,11.2µM*,i

# Source: PubChem
